Measurements taken from the supplement of paper PMC10849652.
The full data set covers some 7,900 targets. This sample favours those with a hit. About 0.6% of all pairs of compound and target were hits.

These targets were tested with CC(C)N(C[C@H]1O[C@@H](n2cnc3c(N)ncnc32)[C@H](O)[C@@H]1O)[C@H]1C[C@@H](CCc2nc3cc(C(C)(C)C)ccc3[nH]2)C1 [pinometostat] (assay: log2 fold change, soluble protein after heating vs DMSO (PISA); higher = thermal stabilisation; K562 cells, 10 uM, 30 min; active = over 0.2 and 3.5 SD of the protein, either way, in both replicates (recomputed)).
In short: (§1)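 K562 cells at 2×10^6 cells/mL were given 10 μM compound for 30 min. Aliquots then went through 3 min of heating across 48°C-58°C, were pooled, and were extracted in PBS with 0.5% NP-40 at 4°C, and the supernatant after 21,000xg for 90 min was quantified by TMTpro 16plex LC-MS/MS with channel sums equalised. Thermal stability relative to control samples, from duplicates, is given as log2 fold change.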

Sequence of UniProt P41247 (P41247 whole entry, looked up): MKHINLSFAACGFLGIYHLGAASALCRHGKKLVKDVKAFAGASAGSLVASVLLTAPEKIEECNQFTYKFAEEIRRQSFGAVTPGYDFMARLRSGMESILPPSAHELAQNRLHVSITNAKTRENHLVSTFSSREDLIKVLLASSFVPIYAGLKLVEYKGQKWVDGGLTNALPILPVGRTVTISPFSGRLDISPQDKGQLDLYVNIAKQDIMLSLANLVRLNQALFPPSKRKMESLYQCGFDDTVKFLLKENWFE
Sequence of UniProt P14618 (P14618 whole entry, looked up): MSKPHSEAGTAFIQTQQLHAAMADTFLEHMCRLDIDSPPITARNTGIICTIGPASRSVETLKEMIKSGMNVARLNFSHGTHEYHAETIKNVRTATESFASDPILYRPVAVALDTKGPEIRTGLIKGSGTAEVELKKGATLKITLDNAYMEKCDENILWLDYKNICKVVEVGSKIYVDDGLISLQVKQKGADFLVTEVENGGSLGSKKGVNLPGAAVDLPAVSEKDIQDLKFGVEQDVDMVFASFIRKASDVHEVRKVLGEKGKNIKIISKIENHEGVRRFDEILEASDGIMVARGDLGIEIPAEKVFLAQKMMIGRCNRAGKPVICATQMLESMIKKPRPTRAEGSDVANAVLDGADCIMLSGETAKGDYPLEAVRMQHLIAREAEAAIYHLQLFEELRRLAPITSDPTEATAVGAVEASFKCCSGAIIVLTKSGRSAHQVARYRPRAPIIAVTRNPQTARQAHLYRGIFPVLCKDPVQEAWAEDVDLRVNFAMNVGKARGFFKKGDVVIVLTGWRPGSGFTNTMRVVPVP
Sequence of UniProt Q14289 (Q14289 whole entry, looked up): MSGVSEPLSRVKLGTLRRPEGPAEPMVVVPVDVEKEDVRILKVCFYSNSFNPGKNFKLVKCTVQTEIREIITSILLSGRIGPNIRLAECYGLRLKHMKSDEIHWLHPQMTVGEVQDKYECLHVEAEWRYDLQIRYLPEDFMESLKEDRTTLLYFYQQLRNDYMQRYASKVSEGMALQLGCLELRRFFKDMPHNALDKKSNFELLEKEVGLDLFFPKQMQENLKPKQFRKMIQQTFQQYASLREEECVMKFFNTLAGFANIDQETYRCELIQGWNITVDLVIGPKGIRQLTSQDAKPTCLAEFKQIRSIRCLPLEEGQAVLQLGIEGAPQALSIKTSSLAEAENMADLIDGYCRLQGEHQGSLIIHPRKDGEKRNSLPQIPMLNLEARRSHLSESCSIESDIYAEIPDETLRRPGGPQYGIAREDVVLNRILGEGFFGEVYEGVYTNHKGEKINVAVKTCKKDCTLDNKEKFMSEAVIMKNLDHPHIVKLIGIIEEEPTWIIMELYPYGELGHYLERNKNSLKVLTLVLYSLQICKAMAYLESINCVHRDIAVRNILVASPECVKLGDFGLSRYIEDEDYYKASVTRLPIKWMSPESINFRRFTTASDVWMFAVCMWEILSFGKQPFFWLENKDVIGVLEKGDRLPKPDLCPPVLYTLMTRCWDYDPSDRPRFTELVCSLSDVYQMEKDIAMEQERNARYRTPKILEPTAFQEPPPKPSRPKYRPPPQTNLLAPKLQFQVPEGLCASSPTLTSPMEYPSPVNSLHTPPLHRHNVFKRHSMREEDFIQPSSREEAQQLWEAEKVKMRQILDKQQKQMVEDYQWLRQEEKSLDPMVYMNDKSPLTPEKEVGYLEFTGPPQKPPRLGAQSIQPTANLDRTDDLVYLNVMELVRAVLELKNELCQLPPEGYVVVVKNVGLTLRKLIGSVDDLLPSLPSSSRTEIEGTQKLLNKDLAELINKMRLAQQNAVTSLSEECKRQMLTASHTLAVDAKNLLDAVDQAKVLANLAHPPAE
Sequence of UniProt Q9NYI0 (Q9NYI0 whole entry, looked up): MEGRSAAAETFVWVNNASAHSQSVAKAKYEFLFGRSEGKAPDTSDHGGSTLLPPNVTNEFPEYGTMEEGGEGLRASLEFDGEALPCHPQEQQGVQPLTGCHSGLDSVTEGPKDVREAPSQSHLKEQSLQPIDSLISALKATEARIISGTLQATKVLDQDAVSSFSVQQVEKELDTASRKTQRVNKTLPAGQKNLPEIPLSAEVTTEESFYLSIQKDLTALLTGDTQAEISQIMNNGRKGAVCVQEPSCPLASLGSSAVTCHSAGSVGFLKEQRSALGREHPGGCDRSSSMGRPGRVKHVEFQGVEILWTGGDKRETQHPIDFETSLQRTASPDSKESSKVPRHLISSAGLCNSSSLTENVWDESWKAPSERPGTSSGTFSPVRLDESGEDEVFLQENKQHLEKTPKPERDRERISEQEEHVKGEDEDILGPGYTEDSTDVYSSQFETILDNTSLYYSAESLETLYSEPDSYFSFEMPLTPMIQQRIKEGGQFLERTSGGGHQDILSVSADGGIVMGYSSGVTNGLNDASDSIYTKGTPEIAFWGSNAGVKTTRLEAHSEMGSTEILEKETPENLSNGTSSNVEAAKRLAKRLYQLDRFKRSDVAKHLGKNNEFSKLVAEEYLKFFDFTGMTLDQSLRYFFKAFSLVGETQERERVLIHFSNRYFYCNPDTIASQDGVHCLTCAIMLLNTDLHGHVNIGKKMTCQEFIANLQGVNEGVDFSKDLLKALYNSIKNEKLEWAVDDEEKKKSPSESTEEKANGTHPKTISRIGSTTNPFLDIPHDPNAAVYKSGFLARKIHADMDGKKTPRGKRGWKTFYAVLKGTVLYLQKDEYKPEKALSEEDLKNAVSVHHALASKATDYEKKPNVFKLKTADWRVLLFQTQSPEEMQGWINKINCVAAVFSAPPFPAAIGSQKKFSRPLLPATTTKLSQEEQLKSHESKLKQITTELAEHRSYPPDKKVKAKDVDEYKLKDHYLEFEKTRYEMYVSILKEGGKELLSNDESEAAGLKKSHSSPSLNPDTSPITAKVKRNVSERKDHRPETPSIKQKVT
Sequence of UniProt P07205 (P07205 whole entry, looked up): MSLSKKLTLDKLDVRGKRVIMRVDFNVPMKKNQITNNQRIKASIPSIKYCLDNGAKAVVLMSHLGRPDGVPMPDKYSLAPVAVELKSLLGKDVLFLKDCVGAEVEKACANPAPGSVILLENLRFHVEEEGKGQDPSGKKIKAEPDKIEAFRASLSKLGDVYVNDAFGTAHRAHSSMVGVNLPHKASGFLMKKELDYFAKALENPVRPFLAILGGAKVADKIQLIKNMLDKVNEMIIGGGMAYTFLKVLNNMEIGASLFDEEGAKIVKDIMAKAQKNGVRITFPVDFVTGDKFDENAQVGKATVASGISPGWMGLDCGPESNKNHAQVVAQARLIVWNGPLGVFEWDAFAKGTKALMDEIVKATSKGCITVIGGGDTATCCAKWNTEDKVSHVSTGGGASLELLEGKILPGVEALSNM
Sequence of UniProt Q8NDX5 (Q8NDX5 whole entry, looked up): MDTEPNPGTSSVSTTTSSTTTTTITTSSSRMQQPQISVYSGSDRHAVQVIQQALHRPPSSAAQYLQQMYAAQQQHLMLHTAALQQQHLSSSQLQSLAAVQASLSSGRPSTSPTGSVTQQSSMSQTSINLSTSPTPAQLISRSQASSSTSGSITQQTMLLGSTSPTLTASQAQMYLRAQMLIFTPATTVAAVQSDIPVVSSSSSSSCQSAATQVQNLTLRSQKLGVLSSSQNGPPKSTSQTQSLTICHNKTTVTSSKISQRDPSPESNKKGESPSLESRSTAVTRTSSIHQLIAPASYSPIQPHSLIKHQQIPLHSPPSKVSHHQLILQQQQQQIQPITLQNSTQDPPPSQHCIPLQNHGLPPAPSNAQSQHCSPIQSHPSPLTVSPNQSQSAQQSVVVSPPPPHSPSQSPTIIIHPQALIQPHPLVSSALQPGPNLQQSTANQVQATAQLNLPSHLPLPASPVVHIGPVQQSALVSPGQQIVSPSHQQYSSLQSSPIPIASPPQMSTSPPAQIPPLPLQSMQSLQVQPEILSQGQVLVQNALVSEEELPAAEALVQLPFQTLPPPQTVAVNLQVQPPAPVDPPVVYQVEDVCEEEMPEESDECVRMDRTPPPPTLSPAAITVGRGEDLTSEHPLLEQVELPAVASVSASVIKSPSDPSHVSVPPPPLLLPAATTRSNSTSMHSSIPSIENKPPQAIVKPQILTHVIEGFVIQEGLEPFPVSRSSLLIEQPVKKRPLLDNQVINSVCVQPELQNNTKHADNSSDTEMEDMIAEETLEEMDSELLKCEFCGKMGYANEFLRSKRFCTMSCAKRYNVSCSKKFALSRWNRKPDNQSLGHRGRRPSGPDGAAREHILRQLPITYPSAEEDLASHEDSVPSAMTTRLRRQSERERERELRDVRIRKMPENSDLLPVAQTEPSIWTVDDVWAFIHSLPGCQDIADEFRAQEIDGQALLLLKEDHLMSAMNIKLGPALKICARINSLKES
Sequence of UniProt Q8TCG2 (Q8TCG2 whole entry, looked up): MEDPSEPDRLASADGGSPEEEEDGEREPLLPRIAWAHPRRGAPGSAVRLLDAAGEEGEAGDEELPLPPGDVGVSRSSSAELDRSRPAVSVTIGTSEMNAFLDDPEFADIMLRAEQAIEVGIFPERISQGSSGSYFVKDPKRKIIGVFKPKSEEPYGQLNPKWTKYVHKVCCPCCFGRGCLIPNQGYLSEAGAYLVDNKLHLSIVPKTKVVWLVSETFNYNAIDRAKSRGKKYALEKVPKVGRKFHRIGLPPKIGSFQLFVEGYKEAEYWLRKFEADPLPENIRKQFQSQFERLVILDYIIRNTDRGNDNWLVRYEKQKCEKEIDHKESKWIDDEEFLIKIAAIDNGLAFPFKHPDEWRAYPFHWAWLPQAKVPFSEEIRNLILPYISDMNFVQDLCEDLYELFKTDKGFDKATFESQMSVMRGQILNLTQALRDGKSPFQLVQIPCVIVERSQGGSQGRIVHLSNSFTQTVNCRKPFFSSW
Sequence of UniProt Q68D20 (Q68D20 whole entry, looked up): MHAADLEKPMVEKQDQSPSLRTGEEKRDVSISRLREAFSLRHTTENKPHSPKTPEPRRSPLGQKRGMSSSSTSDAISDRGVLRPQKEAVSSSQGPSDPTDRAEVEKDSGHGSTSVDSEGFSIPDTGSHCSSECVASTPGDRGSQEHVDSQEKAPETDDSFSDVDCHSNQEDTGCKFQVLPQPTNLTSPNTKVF

Target	log2 fold change
PCBP2 (UniProt F8VZX2)	0.136 (inactive)
PHC3 isoform 7 (UniProt Q8NDX5)	-0.11 (inactive)
PCF11 (UniProt O94913)	-0.058 (inactive)
PPP2R5C isoform 2 (UniProt Q13362)	-0.017 (inactive)
POGZ (UniProt Q7Z3K3)	-0.05 (inactive)
PSMA3 (UniProt H0YJ03)	0.061 (inactive)
PTEN isoform 2 (UniProt P60484)	-0.006 (inactive)
PSMD8 (UniProt K7ERW6)	0.001 (inactive)
PDE4DIP (UniProt E9PS60)	0.178 (inactive)
PCID2 (UniProt Q5JVF3)	0.037 (inactive)
PIAS4 (UniProt Q8N2W9)	0.037 (inactive)
PUM1 (UniProt Q14671)	0.073 (inactive)
PSMC3 (UniProt E9PLG2)	-0.1 (inactive)
PGK2 (UniProt P07205)	-0.032 (inactive)
PRKD3 (UniProt O94806)	0.266 (inactive)
PNPLA4 (UniProt P41247)	0.049 (inactive)
PSD3 (UniProt Q9NYI0)	-0.037 (inactive)
PKM isoform 2 (UniProt P14618)	0.08 (inactive)
PTK2B (UniProt Q14289)	0.004 (inactive)
PI4K2B (UniProt Q8TCG2)	0.053 (inactive)
PSMA3 (UniProt G3V4X5)	-0.001 (inactive)

These targets were tested with CC1=C(C(CC(=O)N1)C2=CC=C(C=C2)C(F)(F)F)C(=O)NC3=C(C=C4C(=C3)C=NN4)F in the same assay as above.
In short: as §1

Target	log2 fold change
PCBP2 (UniProt F8VZX2)	0.128 (inactive)
PCNX1 (UniProt Q96RV3)	0.015 (inactive)
PHC3 isoform 7 (UniProt Q8NDX5)	0.021 (inactive)
PAN2 (UniProt Q504Q3)	0.099 (inactive)
PPP1R12C (UniProt Q9BZL4)	-0.291 (inactive)
PMS2CL (UniProt Q68D20)	0.231 (inactive)
PPP2R5B (UniProt Q15173)	0.037 (inactive)
PCID2 (UniProt Q5JVF3)	0.035 (inactive)
POLB (UniProt P06746)	-0.168 (inactive)
PPP1R12B isoform 6 (UniProt O60237)	-0.346 (active)
PGK2 (UniProt P07205)	0.096 (inactive)
PSMC1 (UniProt G3V4X1)	0.029 (inactive)
PNPLA4 (UniProt P41247)	0.054 (inactive)
PSD3 (UniProt Q9NYI0)	-0.016 (inactive)
PKM isoform 2 (UniProt P14618)	-0.068 (inactive)
PRR14L (UniProt Q5THK1)	0.015 (inactive)
PTK2B (UniProt Q14289)	-0.014 (inactive)
PI4K2B (UniProt Q8TCG2)	0.135 (inactive)
